Each structure is given as a SMILES string. Activity calls are given as the source filed them. Cut-off read from the data, not from the text of the source: active = inhibition above about 31%; inactive = the rest.

Usually viability stands for a read-out of living cells in per cent, often relative to untreated cells. For orientation: inhibition means the change of the read-out against control, counted positive when it falls.

The nature of the first experiment: reversal of MRP1-mediated doxorubicin resistance, pilot screen, H69AR cells, doxorubicin co-treatment (AID 601). The settings on record: H69AR cells, CellTiter-Glo, 72 h; compound alone cytotoxicity; at 10 µM. (In general: In ATP-based viability assays light output follows the ATP content of the culture.)
On to `COCCCNC(=O)c1ccc(CS(=O)(=O)c2ccc(OC)cc2)o1`, for which the viability turned out to be 91.6%.
Still for that read-out and setting: in the case of `O=C(c1ccc(CSCc2ccccc2F)o1)N1CCN(c2ccc(N3CCOCC3)nn2)CC1` it was 79.7%; in that of `COCCOC(=O)c1[nH]c2c(c1C)C(=O)CC(c1ccco1)C2` (stereo not given), 23.6%; in that of `CCOC(=O)CSc1nnc(Cn2c(=O)sc3ccccc32)n1C`, 96.7%.
On the same count and under the same terms, in the case of `CCCC(=O)C1=C(N(C)c2ccccc2)CC(C)(C)C(C(=O)OC)C1=O` (stereo not given) it was 94.4%; in that of `CC1(C)CC(=O)N(CC(=O)NCc2ccccc2)c2ccccc2S1(=O)=O`, 92.6%; in that of `CCOc1cc(C2NC(=O)NC(O)(C(F)(F)F)C2C(=O)c2ccccc2)ccc1OC` (stereo not given), 102%.
The same measure, in the same setting: as for `Cn1c(C(=O)NCCN2CCN(c3ccccc3F)CC2)cc2c(=O)n(C)c3ccccc3c21`, the figure is 69.7%.
For `Cc1cc2ccccc2n1CCNC(=O)C1CC1`, the viability turned out to be 88.1%.
For the compound `Cc1cccc(NC(=O)CS(=O)(=O)c2cn(C)c3ccccc23)c1`, the viability amounted to 90.6%.
The same measure, in the same setting: as for `COc1nnc(-c2ccc(C)c(S(=O)(=O)NCCO)c2)c2ccccc12`, the figure is 87.9%; as for `COc1ccc(-c2cnc(SCC(=O)Nc3ccc4c(c3)OCO4)n2Cc2ccco2)cc1`, 83.4%.
On the same count and under the same terms, as for `Cn1cnc2cc(NC(=O)c3ccc(Cl)cc3)ccc21`, the figure is 93%; as for `CC1CCc2nn(CC(=O)Nc3ccc(F)cc3F)cc2C1` (stereo not given), 104%; as for `Cc1ccc(-c2noc(CN3CCN(c4ccccc4F)CC3)n2)cc1`, 92.5%.
On the same count and under the same terms, in the case of `Cc1ccc(NC(=O)c2cc(-c3ccc(C)o3)nc3ccccc23)nc1` it was 4.86%.
With `Cc1nnc(N2C(=O)C(O)=C(C(=O)c3ccco3)C2c2ccc(F)cc2)s1` (stereo not given), the viability was found to be 99.6%.
Same read-out and setting: as for `COc1ccccc1N(CC(=O)Nc1cccnc1)S(C)(=O)=O`, the figure is 89.3%.
Take `CCCc1cc(C(=O)Nc2ccccc2SC)no1`: the viability came to 81.1%.
With `O=C(CSc1nc2c(c(=O)n1-c1ccc(F)cc1)SCC2)NCC1CCCO1` (stereo not given), the viability is 105%.
On the same count and under the same terms, as for `COc1ccc(-c2nc(C)c(C(C)=O)n2O)cc1OC`, the figure is 94.9%; as for `C=CCOC(=O)COc1ccc2c(C)c(C)c(=O)oc2c1C`, 125%; as for `CN(C)CCCNC(=O)CCC1CCCCC1`, 94%.
Still for that read-out and setting: in the case of `CC(C)(O)C#Cc1ccc(C(=O)N2CCN(C(=O)c3ccco3)CC2)cc1` it was 96.9%.
On to `Nc1cccc2c1C(=O)N(c1ccccc1)C2=O`, for which the viability came out at 98.8%.
For the compound `COc1ccc(N2CCN(CCNC(=O)CCS(=O)(=O)c3cccc4nsnc34)CC2)cc1`, the viability came to 103%.
Consider `CCOC(=O)CCc1c(C)nc2cc(-c3ccc(F)cc3)[nH]n2c1=O`, for which the viability stood at 101%.
The same measure, in the same setting: as for `O=C1CC(c2cccnc2)c2cc3c(cc2N1)OCO3` (stereo not given), the figure is 104%.
Turning to `COc1ccccc1CNC(=O)C1CCCN(S(=O)(=O)c2cccc3cccnc23)C1` (stereo not given), the viability worked out at 92%.
Same read-out and setting: as for `Oc1c(C(c2ccccc2)N2CCc3ccccc3C2)sc2ncnn12` (stereo not given), the figure is 85%; as for `O=C(NCCc1c[nH]c2ccccc12)c1cnc2n(c1=O)CCS2`, 82%; as for `CC(NC(=O)c1cc2c(=O)n(C)c3ccccc3c2n1C)c1ccc2c(c1)OCCO2` (stereo not given), 42.7%.
Still for that read-out and setting: in the case of `CCOC(=O)c1ccc(-n2c(C)nc3c(cnn3-c3ccccc3C)c2=O)cc1` it was 98.1%.
With `COc1ccc(CCNC(=O)CSc2nnnn2-c2ccccc2OC)cc1OC`, the viability was 90.1%.
On the same count and under the same terms, in the case of `CCCSc1nnc(N2C(=O)CC(c3ccsc3)C3=C2CCCC3=O)s1` (stereo not given) it was 92.7%; in that of `COC(=O)Cn1c(=O)c2c(nc3n2CC(C)CN3c2ccc(C)c(C)c2)n(C)c1=O` (stereo not given), 85.5%; in that of `O=C(Nc1cccnc1)Nc1ccccn1`, 96.9%.
Same read-out and setting: in the case of `CCn1cc(C(=O)NCc2ccccc2OC)c(=O)c2cc(S(=O)(=O)N(C)C)ccc21` it was 77.6%; in that of `CC1CCN(c2oc(-c3ccccc3F)nc2C#N)CC1`, 92%.
Same read-out and setting: as for `Clc1ccc(Nc2ncnc3c2cnn3-c2ccccc2)cc1`, the figure is 78.7%.

Another experiment in a line: 384-well plate pilot, post-Golgi transport modulator project, inhibition of yeast transport mutant growth (AID 636). The settings on record: absorbance 615 nm, about 18 h, stronger effect = higher value.
For `COCCCNC(=O)c1ccc(CS(=O)(=O)c2ccc(OC)cc2)o1`, the inhibition was -4% (inactive).
On the same count and under the same terms, as for `O=C(c1ccc(CSCc2ccccc2F)o1)N1CCN(c2ccc(N3CCOCC3)nn2)CC1`, the figure is 0.9% (inactive); as for `COCCOC(=O)c1[nH]c2c(c1C)C(=O)CC(c1ccco1)C2` (stereo not given), 0.64% (inactive); as for `CCOC(=O)CSc1nnc(Cn2c(=O)sc3ccccc32)n1C`, 3.33% (inactive).
On the same count and under the same terms, in the case of `CCCC(=O)C1=C(N(C)c2ccccc2)CC(C)(C)C(C(=O)OC)C1=O` (stereo not given) it was -2.47% (inactive).
Same read-out and setting: as for `CC1(C)CC(=O)N(CC(=O)NCc2ccccc2)c2ccccc2S1(=O)=O`, the figure is -4.67% (inactive); as for `CCOc1cc(C2NC(=O)NC(O)(C(F)(F)F)C2C(=O)c2ccccc2)ccc1OC` (stereo not given), -4.46% (inactive).
Consider `Cn1c(C(=O)NCCN2CCN(c3ccccc3F)CC2)cc2c(=O)n(C)c3ccccc3c21`, for which the inhibition is -1.03% (inactive).
Still for that read-out and setting: in the case of `Cc1cc2ccccc2n1CCNC(=O)C1CC1` it was -4.8% (inactive); in that of `Cc1cccc(NC(=O)CS(=O)(=O)c2cn(C)c3ccccc23)c1`, -3.47% (inactive).
Same read-out and setting: in the case of `COc1nnc(-c2ccc(C)c(S(=O)(=O)NCCO)c2)c2ccccc12` it was -1.04% (inactive); in that of `COc1ccc(-c2cnc(SCC(=O)Nc3ccc4c(c3)OCO4)n2Cc2ccco2)cc1`, 0.39% (inactive).
The same measure, in the same setting: as for `Cn1cnc2cc(NC(=O)c3ccc(Cl)cc3)ccc21`, the figure is -4% (inactive); as for `CC1CCc2nn(CC(=O)Nc3ccc(F)cc3F)cc2C1` (stereo not given), -0.93% (inactive); as for `Cc1ccc(-c2noc(CN3CCN(c4ccccc4F)CC3)n2)cc1`, 1.87% (inactive).
As for `Cc1ccc(NC(=O)c2cc(-c3ccc(C)o3)nc3ccccc23)nc1`, the inhibition was -7.43% (inactive).
On the same count and under the same terms, as for `Cc1nnc(N2C(=O)C(O)=C(C(=O)c3ccco3)C2c2ccc(F)cc2)s1` (stereo not given), the figure is -3.46% (inactive); as for `COc1ccccc1N(CC(=O)Nc1cccnc1)S(C)(=O)=O`, 0.81% (inactive).
With `CCCc1cc(C(=O)Nc2ccccc2SC)no1`, the inhibition is 0.9% (inactive).
The same measure, in the same setting: as for `O=C(CSc1nc2c(c(=O)n1-c1ccc(F)cc1)SCC2)NCC1CCCO1` (stereo not given), the figure is -2.4% (inactive); as for `COc1ccc(-c2nc(C)c(C(C)=O)n2O)cc1OC`, -2.05% (inactive); as for `C=CCOC(=O)COc1ccc2c(C)c(C)c(=O)oc2c1C`, -0.81% (inactive).
The same measure, in the same setting: in the case of `CN(C)CCCNC(=O)CCC1CCCCC1` it was -7.16% (inactive); in that of `CC(C)(O)C#Cc1ccc(C(=O)N2CCN(C(=O)c3ccco3)CC2)cc1`, -3.87% (inactive).
In the case of `Nc1cccc2c1C(=O)N(c1ccccc1)C2=O`, the inhibition was -3.87% (inactive).
On the same count and under the same terms, as for `COc1ccc(N2CCN(CCNC(=O)CCS(=O)(=O)c3cccc4nsnc34)CC2)cc1`, the figure is -6.58% (inactive).
Same read-out and setting: as for `CCOC(=O)CCc1c(C)nc2cc(-c3ccc(F)cc3)[nH]n2c1=O`, the figure is -5.45% (inactive); as for `O=C1CC(c2cccnc2)c2cc3c(cc2N1)OCO3` (stereo not given), -0.13% (inactive); as for `COc1ccccc1CNC(=O)C1CCCN(S(=O)(=O)c2cccc3cccnc23)C1` (stereo not given), -4.53% (inactive).
Still for that read-out and setting: as for `Oc1c(C(c2ccccc2)N2CCc3ccccc3C2)sc2ncnn12` (stereo not given), the figure is -2.69% (inactive); as for `O=C(NCCc1c[nH]c2ccccc12)c1cnc2n(c1=O)CCS2`, -3.07% (inactive).
As for `CC(NC(=O)c1cc2c(=O)n(C)c3ccccc3c2n1C)c1ccc2c(c1)OCCO2` (stereo not given), the inhibition was -2.18% (inactive).
On the same count and under the same terms, as for `CCOC(=O)c1ccc(-n2c(C)nc3c(cnn3-c3ccccc3C)c2=O)cc1`, the figure is -0.8% (inactive); as for `COc1ccc(CCNC(=O)CSc2nnnn2-c2ccccc2OC)cc1OC`, -7.33% (inactive); as for `CCCSc1nnc(N2C(=O)CC(c3ccsc3)C3=C2CCCC3=O)s1` (stereo not given), -5.87% (inactive).
Same read-out and setting: in the case of `COC(=O)Cn1c(=O)c2c(nc3n2CC(C)CN3c2ccc(C)c(C)c2)n(C)c1=O` (stereo not given) it was -9.47% (inactive).
For the compound `O=C(Nc1cccnc1)Nc1ccccn1`, the inhibition is -1.69% (inactive).
On the same count and under the same terms, as for `CCn1cc(C(=O)NCc2ccccc2OC)c(=O)c2cc(S(=O)(=O)N(C)C)ccc21`, the figure is -5.6% (inactive); as for `CC1CCN(c2oc(-c3ccccc3F)nc2C#N)CC1`, -2.27% (inactive).
The same measure, in the same setting: as for `Clc1ccc(Nc2ncnc3c2cnn3-c2ccccc2)cc1`, the figure is -4% (inactive).
